PubChem BioAssay
For some of these results: Results with a measured potency or affinity are listed apart. The source made the active and inactive calls. Unless noted, cut-off not given; nearly all actives show IC50 up to about 0.98 µM.

System: not listed separately
Assay: inhibition of 3D7 malaria parasite growth – strain 3D7 (AID 2306; call rule not given here;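 further: 0% = DMSO wells and 100% = chloroquine plus artemisinin control wells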)
Conditions: P. falciparum 3D7 erythrocytic growth, LDH absorbance, 72 h; at 2 µM; hits give high values
For `O=C(NCc1ccc2c(c1)OCO2)c1nn(CCN2CCC(N3CCCC3)CC2)cc1-c1ccc(Cl)c(Cl)c1`, the growth inhibition was 94% (active). For `COc1ccc(N(c2nc(-c3cc(Cl)ccc3Cl)cs2)C2CCNC2)cc1` (stereo unspecified), the growth inhibition was 95% (active). In the case of `O=S(=O)(c1cc(Cl)sc1Cl)N(CCC(O)(C(F)(F)F)C(F)(F)F)Cc1cccc(O)c1`, the growth inhibition is reported as 98% (active). In the case of `CC1CCC2(CC1)N=C(N)N=C(N)N2OCc1cc2ccccc2c2ccccc12` (stereo unspecified), the growth inhibition is reported as 97% (active). In the case of `Cc1ccccc1CCNC(=O)c1cnc(N2CCN(c3ccncc3)CC2)c(Cl)c1`, the growth inhibition is reported as 100% (active). In the case of `CCCN(CCC)CCOc1ccc(C(O)(C#CC(O)(c2ccc(OCCN(CCC)CCC)cc2)c2cccc(Cl)c2)c2cccc(Cl)c2)cc1` (stereo unspecified), the growth inhibition is reported as 101% (active).

Biological target: Calcium-dependent protein kinase 1 (Plasmodium falciparum (isolate 3D7)) (UniProt P62344)
Sequence (P62344 whole entry, looked up): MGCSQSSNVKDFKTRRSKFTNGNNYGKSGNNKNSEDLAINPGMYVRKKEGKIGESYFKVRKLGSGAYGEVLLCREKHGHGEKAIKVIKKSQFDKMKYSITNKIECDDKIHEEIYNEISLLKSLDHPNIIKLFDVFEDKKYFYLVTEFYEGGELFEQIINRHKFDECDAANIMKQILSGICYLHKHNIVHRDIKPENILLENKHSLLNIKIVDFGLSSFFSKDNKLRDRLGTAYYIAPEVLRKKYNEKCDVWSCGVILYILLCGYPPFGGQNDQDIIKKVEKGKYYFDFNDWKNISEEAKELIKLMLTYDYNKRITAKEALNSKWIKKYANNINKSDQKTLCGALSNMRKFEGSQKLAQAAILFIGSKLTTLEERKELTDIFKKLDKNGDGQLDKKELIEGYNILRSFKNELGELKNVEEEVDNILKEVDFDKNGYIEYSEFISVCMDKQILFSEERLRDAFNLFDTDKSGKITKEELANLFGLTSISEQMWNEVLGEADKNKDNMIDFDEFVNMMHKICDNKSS
Assay: PfCDPK1 kinase inhibitors, biochemical, TCAMS library (AID 1159585);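 further: inhibitors leave more ATP so luminescence rises with inhibition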
Conditions: recombinant PfCDPK1, Kinase-Glo ATP depletion luminescence
With `CCn1c(Cc2ccccc2)nnc1SCC(=O)N1c2ccccc2Sc2ccccc21` the outcome was “inactive”. With `CCCc1ccc(S(=O)(=O)NC2CCN(c3ccnc(Nc4ccc(OC)cc4)n3)C2)cc1` (stereo unspecified) the outcome was “inactive”. In the case of `CCc1cc2c(O)c([N+](=O)[O-])c(=O)oc2cc1OCCCCCOc1cc2oc(=O)c([N+](=O)[O-])c(O)c2cc1CC`, the outcome is reported as “inactive”. In the case of `CCCCOc1ccc(C(O)C(CN2CCCCC2)c2ccccc2)cc1` (stereo unspecified), the outcome is reported as “inactive”. For `O=C(Cc1cccs1)NCC(c1ccccc1Cl)c1c[nH]c2ccccc12` (stereo unspecified), the outcome was “inactive”. For `O=C(Nc1ccc(OC2CCN(Cc3ccc(F)cc3)CC2)cc1)c1cccs1`, the outcome was “inactive”. With `Cc1cc(C(F)(F)F)n2nc(C(=O)N(Cc3cncn3Cc3cccc(F)c3)CC3CC3)cc2n1` the outcome was “inactive”. With `O=C(/C=C/c1ccc(Cl)c(Cl)c1)NCCCCCN1CCCN(C(=O)Nc2ccc(F)c(Cl)c2)CC1` the outcome was “inactive”. With `COc1ccc(CN2CCC(NCc3cccc(C(F)(F)F)c3)CC2)cc1` the outcome was “inactive”. For `Cc1cccc2[nH]c(-c3cccc(-c4cccc(NC(=O)C5CC(=O)Nc6ccccc65)c4)c3)nc12` (stereo unspecified), the outcome was “inactive”. With `COc1ccc2ccccc2c1C=NNc1ccnc2cc(Cl)ccc12` the outcome was “inactive”. With `Cc1nn(-c2ccc(Cl)cc2)c2[nH]c(CN3CCN(c4cccc(Cl)c4)CC3)cc(=O)c12` the outcome was “inactive”. With `O=C(Nc1cccc(CN2CCCN(Cc3ccc(O)cc3)CC2)c1)c1cc(F)cc(F)c1` the outcome was “inactive”. With `CC(C)N(CCOc1ccc2c(c1)N(C(=O)Nc1cc(Br)cc(C(F)(F)F)c1)CC2)C(C)C` the outcome was “inactive”. In the case of `Cc1ccc2cc(NC(=O)CCCCCCCON3C(N)=NC(N)=NC34CCCCC4)ccc2n1`, the outcome is reported as “inactive”. In the case of `CCOc1ccc(-c2cc3nc(C4CCNCC4)c(C(=O)Nc4ccc(C)cc4Cl)cn3n2)cc1`, the outcome is reported as “inactive”. With `COc1ccccc1CNc1nc(Nc2ccccc2C)nc2ccccc12` the outcome was “inactive”. For `O=C(/C=C/c1ccccc1)N1CCOC(CCN2CCC(c3ccccc3)CC2)(c2ccc(Cl)c(Cl)c2)C1` (stereo unspecified), the outcome was “inactive”. With `COCCCNc1sc(S(=O)(=O)c2ccccc2)nc1S(=O)(=O)c1ccc(Cl)cc1` the outcome was “inactive”. For `CC(C)c1ccc(NC(=O)c2ccc(C(=O)NCC3CCN(CC4CCCCC4)CC3)cc2)cc1`, the outcome was “inactive”. In the case of `CCOC(=O)C(NC(=O)c1ccc([N+](=O)[O-])o1)C(C)C` (stereo unspecified), the outcome is reported as “inactive”. With `O=C(Nc1cccc(OCCN2CCCC2)c1)Nc1ccc(Cl)c(Cl)c1` the outcome was “inactive”. With `COc1ccc2ccccc2c1CNCC1CCN(CC2CCCCC2)CC1` the outcome was “inactive”. With `COc1cc2c(cc1S(=O)(=O)c1ccc(NC(=O)Nc3ccc(F)cc3)cc1)CCN(C)CC2` the outcome was “inactive”. With `CCNc1cc(C(=O)N[C@@H](Cc2ccoc2)[C@H](O)CNC(C)CCCC(C)C)cc(N2CCCCS2(=O)=O)c1` (stereo partly specified) the outcome was “inactive”. For `O=c1cc(NCCC(CNCc2ccc(Br)o2)NCc2cc(Br)cc(Br)c2)[nH]c2ccccc12` (stereo unspecified), the outcome was “inactive”. In the case of `CCNc1cc(C(=O)N[C@@H](Cc2ccccc2)[C@H](O)CNC(C)(C)CC(C)(C)C)c(F)c(N2CCCCS2(=O)=O)c1`, the outcome is reported as “inactive”. In the case of `CS(=O)(=O)c1ccc(CCNCc2ccc(-c3ccc(CN(C(=O)C4CC(=O)c5ccccc54)C4CCN(Cc5ccccc5)CC4)cc3)nc2)cc1` (stereo unspecified), the outcome is reported as “inactive”. With `O=C(NC1CCCCC1)N(Cc1ccc(-c2ccc(CNC3CCCC3)cc2)cc1)C1CCN(Cc2ccccc2)CC1` the outcome was “inactive”. For `CCCCCCCCc1[nH]c(C)c(Br)c(=O)c1Br`, the outcome was “inactive”. In the case of `O=C1C[C@@H]([S@@](=O)Cc2nccs2)N1CCOCCCCCCc1ccc(Cl)cc1`, the outcome is reported as “inactive”. For `Cc1ccc2[nH]c3c(NCCCN4CCOCC4)ncnc3c2c1`, the outcome was “inactive”. In the case of `c1ccc2c(c1)CN(Cc1cc3ccccc3[nH]1)CC1(CCN(Cc3c[nH]c4cnccc34)CC1)O2`, the outcome is reported as “inactive”. In the case of `CC1(C)N=C(N)N=C(N)N1OCCCc1cc(Cl)c(Cl)cc1Cl`, the outcome is reported as “inactive”. For `O=C(NCc1ccc2c(c1)OCO2)c1nn(CCN2CCC(N3CCCC3)CC2)cc1-c1ccc(Cl)c(Cl)c1`, the outcome was “inactive”. In the case of `COc1ccc(N(c2nc(-c3cc(Cl)ccc3Cl)cs2)C2CCNC2)cc1` (stereo unspecified), the outcome is reported as “inactive”. With `O=S(=O)(c1cc(Cl)sc1Cl)N(CCC(O)(C(F)(F)F)C(F)(F)F)Cc1cccc(O)c1` the outcome was “inactive”. For `CC1CCC2(CC1)N=C(N)N=C(N)N2OCc1cc2ccccc2c2ccccc12` (stereo unspecified), the outcome was “inactive”. In the case of `Cc1ccccc1CCNC(=O)c1cnc(N2CCN(c3ccncc3)CC2)c(Cl)c1`, the outcome is reported as “inactive”. With `CCCN(CCC)CCOc1ccc(C(O)(C#CC(O)(c2ccc(OCCN(CCC)CCC)cc2)c2cccc(Cl)c2)c2cccc(Cl)c2)cc1` (stereo unspecified) the outcome was “inactive”.
